# Screens: PubChem BioAssay, National Center for Advancing Translational Sciences (NCATS)
# D1 ag – human D1 receptor agonism; P21728; HEK293 T-REx D1 cells, calcium flux, agonist mode; activation, % at 2 µM; 360,000 compounds, 1% hits; in the data active = activation above about 30%; note: 0% is about no effect
# Target sequence (P21728 whole entry, looked up): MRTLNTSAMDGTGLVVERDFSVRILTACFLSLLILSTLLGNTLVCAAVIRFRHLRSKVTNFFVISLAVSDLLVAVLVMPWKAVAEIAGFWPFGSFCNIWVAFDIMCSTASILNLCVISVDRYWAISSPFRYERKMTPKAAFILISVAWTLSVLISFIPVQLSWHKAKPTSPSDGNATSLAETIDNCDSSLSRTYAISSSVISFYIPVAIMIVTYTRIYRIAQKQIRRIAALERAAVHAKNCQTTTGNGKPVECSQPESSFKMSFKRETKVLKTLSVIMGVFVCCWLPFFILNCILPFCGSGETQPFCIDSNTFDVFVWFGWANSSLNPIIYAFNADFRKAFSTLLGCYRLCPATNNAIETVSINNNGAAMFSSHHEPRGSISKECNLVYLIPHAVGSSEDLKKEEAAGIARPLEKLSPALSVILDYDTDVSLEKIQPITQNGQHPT
#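 Tetracycline-induced HEK293 TREx D1 cells, force-coupled to calcium signalling, were dye-loaded with a no-wash calcium kit. Compound was pin-added after a 10 s baseline. Fluorescence was read kinetically at 1 cycle/s for 180 s, with calcium rises flagged as agonism.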
# DRD3 antagonist – blocks the human D3 dopamine receptor; D3R cells, DiscoveRx beta-arrestin luminescence, antagonist mode; active compounds read low; P35462; max response, negative = inhibition, %; 360,000 compounds, 2.5% hits; in the data active = max response below about -50%; note: % is set by controls: 0 for no effect and ±100 for the full control effect
#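 Cells expressing the human receptor were seeded at 1500 cells/well, incubated overnight at 37 degrees C in 5% CO2, then exposed to library compounds with dopamine controls for 90 minutes at 37 degrees C before luminescent detection.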
# D1 potentiator – potentiators of human D1 dopamine receptor. P21728. HEK293 TREx D1 cells, calcium flux, dopamine EC20 potentiation. potentiation, % at 10 µM. 360,000 compounds, 0.036% hits. AID 504651; in the data active = potentiation above about 30%; note: 0% is about no effect
# D3 ag – activates the human D3 dopamine receptor; D3R DiscoveRx beta-arrestin cells, luminescence, 90 min; AID 652048; 410,000 compounds, 0.58% hits; P35462; max activation, %; in the data active = max activation above about 30%; note: 0% is about no effect
#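 Agonist mode: compounds and dopamine controls were applied to plated cells for 90 min at 37 degrees C after an overnight attachment at 1500 cells/well. Luminescent read-out followed 30 - 60 minutes at room temperature with DiscoveRx detection reagent.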
# D1 antagonist – blocks dopamine activation of the human D1 receptor | activity change, negative = inhibition, % at 10 µM | P21728 | 360,000 compounds, 3.2% hits | HEK293 TREx D1 cells, calcium flux, dopamine EC80; active compounds read low; in the data active = activity change below about -30%; note: % is set by controls: 0 for no effect and ±100 for the full control effect
#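 Cells carrying a force-coupled, tetracycline-inducible human D1 receptor report calcium flux. Each well gets a 10 s baseline, compound with 180 s monitoring, then an EC80 dopamine stimulus with a second 180 s kinetic read.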
# An asterisk follows results filed as active; ? = inconclusive; . = no result given. Only some compounds are listed: those with a hit (about 6% of all), similar ones and a draw of the others.
SMILES,D1 ag,DRD3 antagonist,D1 potentiator,D3 ag,D1 antagonist
O=C1CCCN1CCCNC(=S)Nc1ccccc1,5,6,-3,13,-38*
OC(COC(c1ccccc1)c1ccccc1)CN1CCN(c2ccccn2)CC1 (centres undefined),5,-9,-4,56*,-12
COCCCNCCCCOc1ccc(C)cc1[N+](=O)[O-],3,-70*,-14,-34,0
COc1cc(O)oc1C=Nc1ccc(C(=O)O)cc1,0,-23,1,2,-79*
COc1ccccc1/C=C/C(=O)NCC(=O)N/N=C/c1cc(Br)ccc1OC,0,-71*,0,-22,.
COc1ccc(CNC(=O)COc2cc3c(c4oc(=O)cc(C)c24)CCC(C)(C)O3)cc1OC,3,66,-5,28,-31*
Cc1cccn2c(=O)cc(COc3cccc(NC(=O)Nc4cccc(Cl)c4)c3)nc12,1,.,-2,-9,-59*
Cc1cc(C)cc(Cn2ncc(Cl)c(Cl)c2=O)c1,0,-59*,-3,-9,8
Clc1ccc(CN2CCCCCCC2)cc1Cl,2,-90*,-3,-1,-3
CCN1CCN(c2ncc3c(n2)CCN(Cc2ccc(Br)s2)C3)CC1,12,.,0,-19,0
CCOC(=O)CNS(=O)(=O)c1cc(-c2nn(C)c(=O)c3ccccc23)ccc1C,.,2,.,4,.
CC1CCCCN1S(=O)(=O)c1ccc2c(c1)oc(=O)n2CC(=O)Nc1ccc(Cl)cc1 (centres undefined),5,.,1,0,-20
Cc1ccc(-c2[nH]ncc2CNCCc2cnn(-c3ccccc3)c2)cc1C,34*,-14,-13,0,-27
c1cc2c(cc1Cn1cnnn1)OCO2,4,-57*,-1,-7,1
O=C(C1=C[C@H](C2CC2)C[C@H](OCCCCO)O1)N1CCN(Cc2ccc3c(c2)OCO3)CC1,-4,-28,-5,-33,-4
CCSc1nsc(NC(=O)Nc2ccccc2Cl)n1,.,3,.,8,.
COc1ccc(Cn2c(-c3ccc(OC)cc3)nc3c(c(=O)c4ccccc4n3C)c2=O)cc1,15,.,6,.,3
Cc1ccc(CNC(=O)CN(C2CCCCC2)S(C)(=O)=O)cc1,-2,9,-9,-9,10
O=C(NC1CC(=O)N(c2ccc(F)cc2)C1)C1CC1 (centres undefined),0,.,-2,-8,.
Cc1cc(C)nc(/N=C(\N)Nc2ccc(S(=O)(=O)O)cc2)n1,2,4,-1,13,5
O=C(Cc1ccccc1[N+](=O)[O-])NC1CCN(Cc2ccccc2)CC1,0,0,0,-25,5
CCc1ccccc1NC(=O)N1CC(C)Sc2ccccc21 (centres undefined),-1,.,-4,-9,-24
COc1ccc(-n2nnnc2C(c2ccnc3ccccc23)N2CCN(C/C=C/c3ccccc3)CC2)cc1 (centres undefined),.,-54*,.,-14,.
CCCS(=O)(=O)c1nc(S(=O)(=O)c2ccc(C)cc2)c(N2CCN(CC)CC2)s1,1,-109*,-5,-19,9
Cc1ccccc1C(=O)NCc1ccc2c(c1)CCN2C(=O)c1ccccc1,8,.,-4,-6,-41*
SMILES,D1 ag,DRD3 antagonist,D1 potentiator,D3 ag,D1 antagonist
O=C(NNC(=O)C1CC=CCC1)c1cccc(Br)c1 (centres undefined),.,-13,.,8,.
Cc1cc2c(s1)c1c(C)nn(Cc3ccc(F)cc3)c(=O)c1n2C,3,.,3,.,-3
Nc1ccc(-c2c3ccc(=O)cc-3oc3cc(O)ccc23)c(C(=O)O)c1,355*,?,1,-28,0
CC1=C(C(=O)OCc2ccccc2)C(c2ccc(C)o2)C2=C(CCCC2=O)N1 (centres undefined),1,12,-5,1,-21
CCCCCCn1c2c(c(=N)c3c1CCC3)CCC2,-2,-19,4,-6,14
CCOc1ccccc1CNC(=O)c1ccc(Sc2ccc(Cl)cc2)c(NC(C)=O)c1,3,8,-3,-3,-39*
CC(NC(=O)CCSCCC(=O)NC(C)c1ccccc1)c1ccccc1 (centres undefined),1,1,-2,4,-45*
CC(=O)Nc1ccc(-c2nnc(SCC(=O)c3ccc([N+](=O)[O-])cc3)o2)cc1,2,.,4,4,15
